# PubChem BioAssay AID651899 (Broad Institute, 2012)
# Entries with a potency or affinity are not part of this list. The source made the active and inactive calls. No rule for the calls is given here.
# Test: cytotoxicity in HEK293 cells, dose response, cytotoxicity control, cell-based, plate reader, cherry-pick (AID 651899);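 also: cells exposed to compound for 48 hours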
# Conditions: series mostly up to 26 µM; activity change, negative = cytotoxicity: at the top concentration
row,SMILES,"activity change, negative = cytotoxicity"
1,COc1ccc(NC(=O)c2ccc(Cl)nc2)cc1S(=O)(=O)N1CCOCC1,-21.3% (inactive)
2,CC(=O)c1ccc(NC(=O)CN2CCN(c3ccccc3)CC2)cc1,-22.7% (inactive)
3,COc1ccc(Nc2c(-c3ccc(OC)cc3)nc3cnccn23)cc1,17.8% (inactive)
4,O=C(Nc1ncc2c(n1)CC(c1ccco1)CC2=O)c1ccco1 (stereo unspecified),20% [at 6 µM] (inactive)
5,Nn1c(SCCOc2ccccc2)nnc1-c1cccnc1,3.82% (inactive)
6,CCNC(=O)[C@H]1[C@H](CO)[C@H]2Cn3c(ccc(-c4cccc(F)c4)c3=O)[C@H]2N1C(=O)Cc1cccnc1,11.2% (inactive)
7,O=C(Nc1cccnc1)c1ccc(Oc2ccccc2)cc1,-23.9% (inactive)
8,CN1c2ccc(-c3ccccc3)cc2[C@H]2[C@H](CCN2C(=O)Cc2ccccn2)[C@H]1CO,13.3% [at 23.5 µM] (inactive)
9,Cc1cc(C(=O)NC2CC(C)(C)Cc3c2cnn3-c2cccc(F)c2)nn1C (stereo unspecified),-25.6% (inactive)
10,Cc1nc2nc(SCC(=O)NCc3ccco3)nn2c(C)c1Cc1c(F)cccc1Cl,10.3% (inactive)
11,Cc1ccc(NC(=O)CSc2nc(=O)n(CCCN3CCOCC3)c3c2CCCC3)cc1F,23.6% (inactive)
12,COc1ccc(C2c3c(-c4cc(Cl)c(C)cc4O)n[nH]c3C(=O)N2Cc2cccnc2)cc1OC (stereo unspecified),-10.2% (inactive)
13,CC(=O)c1ccc(C(=O)N2CCCC(CO)(Cc3ccccc3C)C2)s1 (stereo unspecified),-20.1% (inactive)
14,C=CCn1c(SCc2c(C(=O)OC)sc(N)c2C(=O)OC)nnc1-c1ccc(Br)cc1,-6.79% (inactive)
15,Cn1nnc2cc(C(=O)N3CCC(c4ccccc4)C3)ccc21 (stereo unspecified),-13.1% (inactive)
16,CC(=O)O[C@]1(C(C)=O)CC[C@H]2[C@@H]3C=C(C)C4=CC(=O)CC[C@]4(C)[C@H]3CC[C@@]21C,-26.5% (inactive)
17,COc1ccc(NC2CCCN(C(=O)c3ccc(C(C)=O)s3)C2)cc1 (stereo unspecified),42.4% (inactive)
18,COc1cccc(CNC(=O)c2ccc(NC(=O)C3=CSCCO3)cc2)c1,1.53% (inactive)
19,CNC(=O)C[C@H]1CC[C@@H]2[C@H](COC[C@@H](O)CN2C(=O)Nc2ccc(Cl)c(Cl)c2)O1,11.3% (inactive)
20,O=C(CN1C(=O)/C(=C/c2cccc(Br)c2)SC1=S)Nc1cccnc1,29.1% (inactive)
21,CCCc1cc(=O)oc2c3c(cc(OCC(=O)NCCCn4ccnc4)c12)OC(C)(C)CC3,-17.5% (inactive)
